# Experimental data reported in ChEMBL document CHEMBL3988442, “University of Dundee, Small-Polar-MMV Screening Library” (2021).
# For some assays here: Entries with a potency or affinity are not part of this list.
# Key:
# Set-up in all cases: scale not given: direction of the effect not stated beside the values
# [1] = biological target: Protein translocase subunit SecA (Escherichia coli (strain K12)) (UniProt P10408); assay: Assay to Identify E. coli SecA ATPase Inhibitors; assay type: functional; details: 30 µM
# Sequence of Protein translocase subunit SecA (Escherichia coli (strain K12)) (P10408 whole entry): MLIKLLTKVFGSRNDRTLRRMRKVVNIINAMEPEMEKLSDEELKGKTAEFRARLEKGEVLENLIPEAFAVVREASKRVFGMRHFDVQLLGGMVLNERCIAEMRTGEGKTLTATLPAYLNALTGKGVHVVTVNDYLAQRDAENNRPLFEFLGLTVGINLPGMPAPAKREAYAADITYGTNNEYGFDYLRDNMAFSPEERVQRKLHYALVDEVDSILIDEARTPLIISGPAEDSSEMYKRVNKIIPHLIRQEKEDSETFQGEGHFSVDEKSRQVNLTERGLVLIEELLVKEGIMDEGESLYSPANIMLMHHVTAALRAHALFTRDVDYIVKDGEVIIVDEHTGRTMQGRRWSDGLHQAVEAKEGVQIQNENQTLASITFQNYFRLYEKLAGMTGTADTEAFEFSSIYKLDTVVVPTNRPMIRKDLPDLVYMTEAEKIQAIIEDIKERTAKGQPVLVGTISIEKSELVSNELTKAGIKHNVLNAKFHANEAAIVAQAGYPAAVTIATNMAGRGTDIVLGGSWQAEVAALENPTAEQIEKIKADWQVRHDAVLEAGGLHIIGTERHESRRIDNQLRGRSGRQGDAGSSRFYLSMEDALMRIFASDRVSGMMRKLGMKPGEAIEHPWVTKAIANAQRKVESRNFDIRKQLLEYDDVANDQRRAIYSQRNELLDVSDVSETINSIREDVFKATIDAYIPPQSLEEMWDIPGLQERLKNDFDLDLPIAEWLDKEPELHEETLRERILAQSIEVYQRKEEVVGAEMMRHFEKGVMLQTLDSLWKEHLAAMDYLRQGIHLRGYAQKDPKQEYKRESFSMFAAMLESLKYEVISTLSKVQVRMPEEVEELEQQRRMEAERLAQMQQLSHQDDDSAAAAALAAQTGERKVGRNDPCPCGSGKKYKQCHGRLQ
# [2] = biological target: T1, Ubiquitin-activating enzyme e1, putative (Leishmania donovani (strain BPK282A1)) (UniProt E9BSI1); assay: Leishmania donovani Ubiquitin Activating Enzyme (LdE1); assay type: functional; details: 30 µM
# T1 sequence (whole entry): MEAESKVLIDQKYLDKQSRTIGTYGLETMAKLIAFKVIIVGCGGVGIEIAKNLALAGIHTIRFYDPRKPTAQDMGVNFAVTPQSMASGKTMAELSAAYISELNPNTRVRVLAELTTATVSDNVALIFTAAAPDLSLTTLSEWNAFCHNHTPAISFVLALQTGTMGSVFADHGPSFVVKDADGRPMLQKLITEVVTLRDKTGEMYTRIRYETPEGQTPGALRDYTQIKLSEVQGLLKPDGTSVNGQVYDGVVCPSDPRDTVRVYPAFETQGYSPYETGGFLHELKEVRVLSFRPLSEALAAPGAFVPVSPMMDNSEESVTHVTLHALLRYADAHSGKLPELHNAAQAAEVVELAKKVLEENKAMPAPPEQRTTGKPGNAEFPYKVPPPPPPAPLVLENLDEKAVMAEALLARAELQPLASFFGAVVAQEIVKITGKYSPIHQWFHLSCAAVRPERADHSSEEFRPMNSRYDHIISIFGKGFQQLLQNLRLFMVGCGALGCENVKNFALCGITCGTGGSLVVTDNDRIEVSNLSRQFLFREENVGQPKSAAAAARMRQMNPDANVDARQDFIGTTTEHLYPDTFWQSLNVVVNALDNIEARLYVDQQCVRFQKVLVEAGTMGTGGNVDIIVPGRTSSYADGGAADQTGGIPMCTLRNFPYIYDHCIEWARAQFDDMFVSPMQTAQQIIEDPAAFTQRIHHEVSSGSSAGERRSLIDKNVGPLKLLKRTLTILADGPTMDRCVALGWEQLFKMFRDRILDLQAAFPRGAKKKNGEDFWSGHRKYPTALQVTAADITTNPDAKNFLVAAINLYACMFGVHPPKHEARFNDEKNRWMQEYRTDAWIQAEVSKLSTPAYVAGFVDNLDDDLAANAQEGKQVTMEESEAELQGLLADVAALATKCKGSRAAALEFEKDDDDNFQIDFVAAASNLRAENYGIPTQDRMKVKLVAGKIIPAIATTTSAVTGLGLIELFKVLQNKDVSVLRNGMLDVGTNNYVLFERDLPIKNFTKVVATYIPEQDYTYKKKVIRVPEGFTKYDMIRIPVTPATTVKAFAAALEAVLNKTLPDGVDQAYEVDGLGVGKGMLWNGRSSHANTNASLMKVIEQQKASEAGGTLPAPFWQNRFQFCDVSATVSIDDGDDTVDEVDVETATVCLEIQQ
# [3] = biological target: AMP-activated protein kinase, AMPK (Homo sapiens) (UniProt P54646+O43741+P54619+Q9UGJ0+Q9Y478+Q13131+Q9UGI9); assay: AMP-dependent Kinase enzyme assay. An in vitro enzyme assay that detects ADP turnover that is directly proportional to AMPK activity. This uses naive AMPK that is activated during the assay with MK-8722; assay type: functional; details: 30 µM
# [4] = biological target: Sialic acid-binding Ig-like lectin 9 (Homo sapiens) (UniProt Q9Y336); assay: Hs-Siglec9 ALPHAscreen SOP 20170721; details: 10 µM
# Sequence of Sialic acid-binding Ig-like lectin 9 (Homo sapiens) (Q9Y336 whole entry): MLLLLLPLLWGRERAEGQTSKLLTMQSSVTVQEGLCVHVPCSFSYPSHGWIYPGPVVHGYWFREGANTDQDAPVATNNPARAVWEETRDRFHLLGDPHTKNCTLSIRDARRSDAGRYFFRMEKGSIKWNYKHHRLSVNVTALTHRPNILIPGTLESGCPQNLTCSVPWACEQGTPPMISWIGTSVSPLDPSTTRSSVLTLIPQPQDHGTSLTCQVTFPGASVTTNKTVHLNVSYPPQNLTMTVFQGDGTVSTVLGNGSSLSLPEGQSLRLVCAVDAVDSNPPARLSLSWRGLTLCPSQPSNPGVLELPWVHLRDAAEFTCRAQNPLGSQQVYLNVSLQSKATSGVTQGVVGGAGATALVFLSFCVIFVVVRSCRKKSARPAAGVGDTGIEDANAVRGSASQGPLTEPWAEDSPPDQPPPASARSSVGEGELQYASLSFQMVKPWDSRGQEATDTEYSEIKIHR
# [5] = tested on: Trypanosoma cruzi; assay: Trypanosoma cruzi phosphomannomutase and mannose-1-phosphate guanylyltransferase assay; assay type: functional; details: 10 µM
# [6] = biological target: T2, Arginase-2, mitochondrial (Homo sapiens) (UniProt P78540); assay: in vitro enzyme assay to detect the production of urea directly proportional to the activity of Arginase II; assay type: functional; details: 33.3 µM; note: in the data most compounds retested in dose-response had high values
# T2 sequence (whole entry): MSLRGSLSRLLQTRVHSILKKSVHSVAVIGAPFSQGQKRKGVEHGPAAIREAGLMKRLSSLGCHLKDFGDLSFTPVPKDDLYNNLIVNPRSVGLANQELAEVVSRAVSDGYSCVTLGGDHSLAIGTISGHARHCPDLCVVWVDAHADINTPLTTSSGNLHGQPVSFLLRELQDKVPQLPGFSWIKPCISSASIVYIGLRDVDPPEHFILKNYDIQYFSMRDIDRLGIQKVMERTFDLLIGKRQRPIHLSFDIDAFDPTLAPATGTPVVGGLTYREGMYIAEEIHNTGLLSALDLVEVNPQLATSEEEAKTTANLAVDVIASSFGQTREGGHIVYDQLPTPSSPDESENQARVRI
# [7] = biological target: T3, Proteasome subunit beta (Trypanosoma cruzi) (UniProt O96673); assay: Trypanosoma cruzi proteasome chymotrypsin-like activity (TcProtChymo) assay.; note: in the data most compounds retested in dose-response had high values; assay type: functional; details: 9.37 µM
# T3 sequence (whole entry): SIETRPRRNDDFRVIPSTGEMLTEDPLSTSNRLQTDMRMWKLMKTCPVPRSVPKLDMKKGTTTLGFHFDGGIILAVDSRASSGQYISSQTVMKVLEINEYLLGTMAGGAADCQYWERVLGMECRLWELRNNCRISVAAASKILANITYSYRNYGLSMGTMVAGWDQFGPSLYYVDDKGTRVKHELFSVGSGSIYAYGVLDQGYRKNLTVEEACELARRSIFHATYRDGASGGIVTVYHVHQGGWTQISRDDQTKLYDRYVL
# [8] = organism: Homo sapiens; assay: To identify inhibition of the IFN signalling (Jak-Stat) pathway via expression of an eGFP reporter gene under the control of an IFN-stimulated response element (ISRE) containing MxA promoter.; assay type: functional; details: 30 µM
# [9] = biological target: T4, Tyrosyl-tRNA synthetase, putative (Trypanosoma cruzi (strain CL Brener)) (UniProt Q4DSP6); assay: Trypanosoma cruzi tyrosyl tRNA synthetase (TcYRS) _High Tyrosine SOP; assay type: functional; details: 30 µM; note: in the data most compounds retested in dose-response had high values
# T4 sequence (whole entry): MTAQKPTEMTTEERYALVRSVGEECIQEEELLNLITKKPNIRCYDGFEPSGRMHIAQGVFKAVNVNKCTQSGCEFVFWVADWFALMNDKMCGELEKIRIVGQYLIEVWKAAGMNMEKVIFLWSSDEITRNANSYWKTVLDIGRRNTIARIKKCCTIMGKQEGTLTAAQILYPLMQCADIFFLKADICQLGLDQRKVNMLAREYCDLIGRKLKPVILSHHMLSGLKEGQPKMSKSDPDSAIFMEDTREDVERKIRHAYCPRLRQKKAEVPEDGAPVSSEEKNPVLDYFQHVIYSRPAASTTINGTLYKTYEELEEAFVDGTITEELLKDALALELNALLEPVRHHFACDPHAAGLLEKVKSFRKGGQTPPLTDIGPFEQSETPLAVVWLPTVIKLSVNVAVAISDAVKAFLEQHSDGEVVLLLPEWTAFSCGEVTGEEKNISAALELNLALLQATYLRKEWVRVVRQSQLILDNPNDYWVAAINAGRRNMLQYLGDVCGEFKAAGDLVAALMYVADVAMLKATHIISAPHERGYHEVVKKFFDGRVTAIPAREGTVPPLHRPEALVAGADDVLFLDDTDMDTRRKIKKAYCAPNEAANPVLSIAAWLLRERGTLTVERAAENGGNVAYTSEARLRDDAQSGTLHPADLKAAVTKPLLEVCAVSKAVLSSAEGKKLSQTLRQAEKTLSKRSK
# [10] = biological target: T4, Tyrosyl-tRNA synthetase, putative (Trypanosoma cruzi (strain CL Brener)); assay: Trypanosoma cruzi tyrosyl tRNA synthetase (TcYRS) SOP; assay type: functional; details: 30 µM
# [11] = biological target: Chromo domain-containing protein 1 (Saccharomyces cerevisiae (strain ATCC 204508 / S288c) (Baker's yeast)) (UniProt P32657); assay: ScCHD-1 Enzyme Inhibition Assay; assay type: functional; details: 30 µM; note: in the data most compounds retested in dose-response had high values
# Sequence of Chromo domain-containing protein 1 (Saccharomyces cerevisiae (strain ATCC 204508 / S288c) (Baker's yeast)) (P32657 whole entry, the tested form may be a part): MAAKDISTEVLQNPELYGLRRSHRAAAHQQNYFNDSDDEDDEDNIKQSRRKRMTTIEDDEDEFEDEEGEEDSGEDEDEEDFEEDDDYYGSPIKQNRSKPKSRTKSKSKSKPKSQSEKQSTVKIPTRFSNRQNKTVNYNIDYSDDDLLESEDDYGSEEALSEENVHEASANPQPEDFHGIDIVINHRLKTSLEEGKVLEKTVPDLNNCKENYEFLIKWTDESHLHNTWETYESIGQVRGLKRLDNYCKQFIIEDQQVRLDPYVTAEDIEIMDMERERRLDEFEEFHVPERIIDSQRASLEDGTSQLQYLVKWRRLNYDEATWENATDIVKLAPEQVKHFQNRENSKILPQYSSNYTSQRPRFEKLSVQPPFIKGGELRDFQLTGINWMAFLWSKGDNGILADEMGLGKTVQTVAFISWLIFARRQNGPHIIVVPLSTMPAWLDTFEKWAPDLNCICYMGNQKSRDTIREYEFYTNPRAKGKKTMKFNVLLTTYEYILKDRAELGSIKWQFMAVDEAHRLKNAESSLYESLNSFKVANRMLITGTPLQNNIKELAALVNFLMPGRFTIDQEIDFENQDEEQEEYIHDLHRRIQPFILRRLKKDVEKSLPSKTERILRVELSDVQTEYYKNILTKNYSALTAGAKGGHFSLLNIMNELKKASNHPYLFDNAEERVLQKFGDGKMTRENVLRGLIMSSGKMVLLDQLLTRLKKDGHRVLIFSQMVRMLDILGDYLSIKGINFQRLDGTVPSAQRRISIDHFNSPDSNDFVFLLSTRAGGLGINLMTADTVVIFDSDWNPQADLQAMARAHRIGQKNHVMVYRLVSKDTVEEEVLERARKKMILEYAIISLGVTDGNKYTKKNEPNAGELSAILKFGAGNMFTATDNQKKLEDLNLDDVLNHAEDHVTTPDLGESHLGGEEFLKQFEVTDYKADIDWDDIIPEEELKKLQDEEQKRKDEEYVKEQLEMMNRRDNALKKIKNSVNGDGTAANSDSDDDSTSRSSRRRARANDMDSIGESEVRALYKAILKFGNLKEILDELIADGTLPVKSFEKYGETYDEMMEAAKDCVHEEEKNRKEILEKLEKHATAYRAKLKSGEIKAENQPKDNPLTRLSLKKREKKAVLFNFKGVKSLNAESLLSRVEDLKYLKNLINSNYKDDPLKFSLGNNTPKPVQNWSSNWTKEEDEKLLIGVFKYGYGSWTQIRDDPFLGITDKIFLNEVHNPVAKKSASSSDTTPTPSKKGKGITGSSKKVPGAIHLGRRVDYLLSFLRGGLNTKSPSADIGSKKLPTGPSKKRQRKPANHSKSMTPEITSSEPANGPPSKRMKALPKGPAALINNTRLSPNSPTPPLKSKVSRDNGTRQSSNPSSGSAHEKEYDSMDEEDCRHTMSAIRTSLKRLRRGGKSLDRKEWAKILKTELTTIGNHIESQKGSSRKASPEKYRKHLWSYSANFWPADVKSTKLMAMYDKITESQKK
Compound,Percent Effect [1],Percent Effect [2],Percent Effect [3],Percent Effect [4],Percent Effect [5],Percent Effect [6],Percent Effect [7],Percent Effect [8],Percent Effect [9],Percent Effect [10],Percent Effect [11]
CC(Cn1cccn1)NC(=O)NCc1ccc(S(N)(=O)=O)cc1 (configuration not stated),-1.8%,15.6%,6.57%,-7.88%,-1.27%,-1.05%,13.7%,6%,9.52%,23.5%,-18.9%
CNC(=O)c1cccc(C2CNCCN2C(C)=O)c1 (configuration not stated),0.479%,14.9%,9.34%,-6.16%,-4.15%,-0.232%,10.6%,19.3%,2.15%,3.9%,-8.27%
COCCn1ccc(=O)c(OCC(=O)Nc2cccc(C(C)=O)c2)c1C,-2.27%,12%,3.85%,5.25%,0.982%,-5.11%,13.5%,-24.6%,8.47%,20.5%,-3.7%
Cc1cnn(C2CN(Cc3ccc4c(c3)OCCO4)C2)c1,-0.648%,-2.67%,-8.78%,1.34%,-2.04%,-1.56%,19.9%,8.06%,8.2%,16.1%,-8.99%
CC(=O)NCC(=O)N1CCOC2(CCCN(c3cccnc3)C2)C1 (configuration not stated),-5.02%,2.7%,-2.24%,1.82%,-6.05%,0.833%,15.3%,7.03%,8.91%,6.1%,-2.32%
CC(C)c1ccc(O)c(C(=O)N2CCN(Cc3cscn3)CC2)c1,-1.48%,16.2%,0.162%,10.1%,5.85%,-6.1%,4.85%,26.8%,5.94%,18.3%,-3.11%
CCn1ncc2c1CCCC2NCc1cccc2c1OCCO2 (configuration not stated),-2.98%,-6.33%,6.39%,-0.488%,-0.718%,4.09%,0%,12.6%,0%,2.53%,-17.9%
CCOc1ncccc1NC(=O)c1cc(C)c(C)s1,-7.94%,1.39%,3.33%,-1.86%,-2.82%,-2.21%,11.1%,11.6%,-3.16%,2.56%,-0.429%
O=S(=O)(C1CC1)N1CCO[C@H]2[C@H](OCC3CCCC3)CC[C@@H]21,-4.67%,0%,1.22%,-1.17%,4.83%,-45.7%,2.05%,-5.99%,0%,5%,-4.13%
Cc1cnc(N2CC3(CCN(C(=O)c4ccoc4)C3)C2)nc1,-4.42%,5.2%,2.7%,2.78%,-3.64%,-30.3%,15%,1.13%,0%,1.24%,-4.73%
COc1c(C2CCCN2C(=O)Cc2c(C)noc2C)c(C)nn1C (configuration not stated),-4.91%,15.2%,-0.162%,8.65%,0.661%,0.38%,0.0819%,-12.4%,7.39%,16.5%,-6.93%
CC(CN1CCOCC1)NC(=O)NCc1ccc(Cl)s1 (configuration not stated),0.411%,10.5%,7.25%,0.82%,-2.63%,-2.37%,15.8%,5.71%,8.51%,20.8%,-3.24%
CCN(CC)C(=O)c1ccn(COc2ccccc2)n1,-2.87%,-4%,2.57%,5.83%,4.32%,-2.99%,8.5%,1.5%,5.29%,10.3%,-0.306%
CN(C)c1ccc(CN(CCCn2ccnc2)Cc2c[nH]cn2)cc1,-6.31%,17.6%,-10.4%,5.43%,3.16%,-6.26%,12.5%,8.69%,8.6%,19.5%,-30.5%
Cc1ccc(S(=O)(=O)N2C[C@@H]3C[C@@H](NC(=O)C(C)(C)C)[C@@H]3C2)cc1,-5.99%,14.9%,5.25%,4.69%,2.77%,-3.48%,12.3%,2.6%,3.23%,9.09%,-22.4%
Cn1ccc(C(=O)N2CCN(CCc3ccccc3)CC2)cc1=O,-5.05%,11.4%,1.25%,-2.05%,-1.74%,3.23%,13%,6.37%,12.5%,17.7%,-7.93%
O=C(c1ccc[nH]1)N1CCC2(CC1)C(=O)Nc1ccccc12,-3.56%,16.2%,-2.52%,18%,6.35%,4.22%,10.7%,-3.84%,5.38%,23.5%,-5.84%
CC(C)c1noc(CN2CCC3(CCCO3)CCC2=O)n1 (configuration not stated),-8.4%,2.67%,0.336%,-1.54%,-3.8%,-0.521%,2.27%,25.6%,1.64%,6.17%,-6.74%
COCCN1C[C@H]2[C@@H](C1)N(Cc1ccc(C)o1)CC[C@H]2OC,-2.85%,-30.1%,-5.66%,7.25%,6.94%,-3.19%,14.3%,0.524%,8.33%,6.17%,-11.5%
COCc1cc(O)nc(C2CCCN(Cc3cc(OC)ccc3F)C2)n1 (configuration not stated),-7.04%,1.35%,4.88%,5.64%,-3.56%,-2.09%,-0.312%,16.7%,-2.15%,-1.3%,-9.01%
Cc1nn(C)c2c(NCc3cccnc3)nc(C3CC3)nc12,-3.37%,15.6%,11.8%,13.7%,5.61%,24.8%,12.8%,12.8%,1.07%,13.6%,0.869%
CC(=O)c1ccccc1C(=O)NCC1(CO)CC1,-0.313%,10.8%,-5.63%,7.79%,1.16%,-4.29%,3.79%,21.2%,4.76%,-4.88%,-0.424%
